# Measurements: paper PMC5540273 (PLoS ONE, 2017)
# Key:
# Conditions in all cases: concentration: 1 μM, replicates: in singlicate; n = 1
# MAP4K3 = test system: MAP4K3
# MAP4K4 = test system: MAP4K4
# MAP4K5 = test system: MAP4K5
# MAPKAPK2 = test system: MAPKAPK2
# MAPKAPK5 = test system: MAPKAPK5
# MARK1 = test system: MARK1
# MARK2 = test system: MARK2
# MARK3 = test system: MARK3
# MARK4 = test system: MARK4
# MAST1 = test system: MAST1
# MEK1 = test system: T1, MEK1
# T1 construct: gene MAP2K1
# MEK2 = test system: T2, MEK2
# T2 construct: gene MAP2K2
# MEK3 = test system: T3, MEK3
# T3 construct: gene MAP2K3
# MEK4 = test system: T4, MEK4
# T4 construct: gene MAP2K4
# MEK5 = test system: T5, MEK5
# T5 construct: gene MAP2K5
# MEK6 = test system: T6, MEK6
# T6 construct: gene MAP2K6
# MELK = test system: MELK
# MERTK = test system: MERTK
# MET = test system: MET
# MINK = test system: T7, MINK
# T7 construct: gene MINK1
# 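Further: KINOMEscan kinase panel screen.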
SMILES,%Inh (MAP4K3),%Inh (MAP4K4),%Inh (MAP4K5),%Inh (MAPKAPK2),%Inh (MAPKAPK5),%Inh (MARK1),%Inh (MARK2),%Inh (MARK3),%Inh (MARK4),%Inh (MAST1),%Inh (MEK1),%Inh (MEK2),%Inh (MEK3),%Inh (MEK4),%Inh (MEK5),%Inh (MEK6),%Inh (MELK),%Inh (MERTK),%Inh (MET),%Inh (MINK)
Cc1ccc(C(=O)NCC(N)=O)cc1-n1c(C)cc(OCc2ccc(F)cc2F)c(Br)c1=O,12%,4%,0%,17%,0%,24%,11%,10%,16%,0%,0%,26%,0%,0%,2%,13%,24%,3%,15%,0%
CCCCCc1nc2c(N)ncnc2n1CCCCC [SKF-97255],2%,0%,0%,0%,0%,24%,0%,20%,31%,25%,15%,28%,34%,18%,32%,15%,0%,17%,0%,0%
Cc1cccc(-c2nc(Nc3ccc4ncsc4c3)c3ccccc3n2)n1 [GW867588],9%,3%,4%,0%,0%,6%,0%,0%,9%,21%,2%,3%,3%,0%,12%,0%,5%,0%,0%,0%
CN1c2ccc(CNc3ccc(F)cc3)cc2-c2c(cnn2C)S1(=O)=O,8%,0%,0%,0%,0%,3%,0%,0%,11%,0%,11%,18%,13%,22%,31%,0%,0%,0%,0%,26%
COc1cc2c(cc1OCCN1CCN(C)CC1)ncc1c3ccc(C#N)cc3[nH]c21,12%,59%,22%,0%,0%,7%,29%,0%,0%,97.2%,34%,80%,9%,0%,99.9%,11%,51%,0%,0%,93%
COc1cc(Nc2nccc(N3CCC(NC(=O)c4cccc(NC(C)=O)c4)C3)n2)cc(OC)c1OC (stereo not drawn) [GSK1379754],2%,23%,10%,0%,0%,0%,0%,0%,15%,0%,0%,0%,7%,17%,93.5%,0%,19%,30%,21%,27%
COc1ccc(COc2cc(-n3cnc4ccccc43)sc2C(N)=O)cc1 [GSK1024304],0%,2%,24%,0%,0%,0%,1%,5%,11%,0%,0%,0%,0%,14%,32%,0%,0%,1%,0%,24%
O=C1Cc2cc(Nc3nc(NCc4cccc(S(=O)(=O)C(F)(F)F)c4)ncc3C(F)(F)F)ccc2N1,13%,0%,0%,4%,30%,5%,0%,19%,6%,0%,0%,0%,15%,30%,0%,14%,0%,0%,0%,0%
Nc1nccc(-c2c(-c3ccc(F)cc3)ncn2C2CCN(CC(F)(F)F)CC2)n1 [SB-236560],0%,0%,0%,0%,0%,0%,0%,0%,4%,40%,0%,0%,30%,0%,10%,0%,0%,9%,0%,43%
